# Results from PubChem BioAssay (EPA / NIEHS).
# Active and inactive are the calls of the source. How the source made its calls: active means hit-call score of the fitted dose curve at least 0.9, where 1 is the maximum; inactive means score below 0.9.
# Columns and labels:
# Conditions in all cases: mRNA level, 48 h; actives raise or lower the signal
# [1] = read-out: BCL2L11 (gene 10018); experiment: LTEA_HepaRG_BCL2L11: Life Technologies and Expression Analysis (LTEA) Assay for Bcl-2 (BCL2L11) gene using HepaRG (AID 2283473)
# How it was run: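 Read-out is BCL2L11 transcript level by qRT-PCR, normalized to three housekeeping genes and fitted bidirectionally against 0.5% DMSO vehicle. HepaRG cells received chemicals for 48 h in serum-free induction medium, 100 uM down in half-log dilutions.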
# [2] = read-out: Apolipoprotein A-V (APOA5) gene, APOA5 (gene 116519); experiment: LTEA_HepaRG_APOA5: Life Technologies and Expression Analysis (LTEA) Assay for Apolipoprotein A-V (APOA5) gene using HepaRG (AID 2283474)
# How it was run: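 Readout is APOA5 transcript level by qRT-PCR on Fluidigm dynamic arrays, normalized to three housekeeping genes. HepaRG cultures received chemicals for 48 h at up to 100 uM (half-log steps, 0.5% DMSO), with gain or loss scored relative to DMSO.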
# [3] = read-out: Apoptosis regulator Bcl-2 (Homo sapiens) (UniProt P10415); experiment: LTEA_HepaRG_BCL2: Life Technologies and Expression Analysis (LTEA) Assay for Bcl-2 gene using HepaRG (AID 2283475)
# How it was run: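 qRT-PCR of BCL2 transcript, normalized to three housekeeping genes (ACTB, GAPDH, POLR2A), after 48 h chemical exposure of HepaRG cells; concentrations top 100 uM with half-log dilutions, 0.5% DMSO vehicle, duplicates; changes up or down fitted relative to vehicle.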
# [4] = read-out: Bcl-2 (BID) gene, BID (gene 637); experiment: LTEA_HepaRG_BID: Life Technologies and Expression Analysis (LTEA) Assay for Bcl-2 (BID) gene using HepaRG (AID 2283476)
# How it was run: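 Duplicate 48 h treatments of HepaRG cells in serum-free induction medium spanned 100 uM downward in half-log steps, 0.5% DMSO. Transcript change quantified by qRT-PCR against three housekeeping genes, fitted up or down versus DMSO.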
# [5] = read-out: Caspase-3 (Homo sapiens) (UniProt P42574); experiment: LTEA_HepaRG_CASP3: Life Technologies and Expression Analysis (LTEA) Assay for cysteine-aspartic acid protease (CASP3) using HepaRG (AID 2283477)
# How it was run: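 Read-out is CASP3 mRNA level by TaqMan qRT-PCR in human HepaRG cells after 48 h chemical exposure. Eight half-log concentrations topping at 100 uM were tested in 0.5% DMSO; gain or loss was fitted relative to DMSO.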
# [6] = read-out: Cytochrome P450 (CYP24A1), CYP24A1 (gene 1591); experiment: LTEA_HepaRG_CYP24A1: Life Technologies and Expression Analysis (LTEA) Assay for Cytochrome P450 (CYP24A1) using HepaRG (AID 2283478)
# How it was run: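 HepaRG, 48 h chemical exposure, 8-pt half-log CRC from 100 uM, 0.5% DMSO vehicle, duplicates. Endpoint: CYP24A1 mRNA by Fluidigm TaqMan qRT-PCR, normalized ACTB/GAPDH/POLR2A; gain/loss fit vs DMSO.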
# [7] = read-out: Cytochrome P450 (CYP1A2), CYP1A2 (gene 1544); experiment: LTEA_HepaRG_CYP1A2: Life Technologies and Expression Analysis (LTEA) Assay for Cytochrome P450 (CYP1A2) using HepaRG (AID 2283479)
# How it was run: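 CYP1A2 transcript induction or loss, quantified by Fluidigm qRT-PCR against three housekeeping genes, was fitted bidirectionally against 0.5% DMSO controls. Human HepaRG cells received eight half-log concentrations from 100 uM over 48 h.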
# [8] = read-out: cysteine-aspartic acid protease (CASP8), CASP8 (gene 841); experiment: LTEA_HepaRG_CASP8: Life Technologies and Expression Analysis (LTEA) Assay for cysteine-aspartic acid protease (CASP8) using HepaRG (AID 2283480)
# How it was run: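 qRT-PCR readout of CASP8 mRNA, normalized to three housekeeping genes, after 48 h chemical exposure of HepaRG cells; 8-point half-log series, top 100 uM, 0.5% DMSO vehicle. Bidirectional curve fitting against DMSO baseline.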
# [9] = read-out: Cytochrome P450 (CYP2B6), CYP2B6 (gene 1555); experiment: LTEA_HepaRG_CYP2B6: Life Technologies and Expression Analysis (LTEA) Assay for Cytochrome P450 (CYP2B6) using HepaRG (AID 2283481)
# How it was run: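 HepaRG cells plated 48 h, switched to serum-free induction medium, then dosed 48 h (8 points, half-log from 100 uM, 0.5% DMSO). RNA isolated; CYP2B6 expression measured by qRT-PCR; gain or loss fitted relative to DMSO.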
# [10] = read-out: Cytochrome P450 2C19 (Homo sapiens) (UniProt P33261); experiment: LTEA_HepaRG_CYP2C19: Life Technologies and Expression Analysis (LTEA) Assay for CYP2C19 using HepaRG (AID 2283482)
# How it was run: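 Transcript levels of CYP2C19 were quantified by qRT-PCR after HepaRG cells were treated for 48 hours with test chemicals up to 100 uM (eight half-log concentrations, 0.5% DMSO vehicle). Gain or loss of signal was fitted relative to DMSO.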
# [11] = read-out: CYP2C8 (gene 1558); experiment: LTEA_HepaRG_CYP2C8: Life Technologies and Expression Analysis (LTEA) Assay for CYP2C8 using HepaRG (AID 2283483)
# How it was run: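 HepaRG (human liver line), 48 h chemical exposure, 8-pt half-log series from 100 uM, 0.5% DMSO vehicle. Readout: CYP2C8 transcript by qRT-PCR, housekeeping-normalized. Bidirectional fit vs DMSO baseline.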
# [12] = read-out: CYP2C9 (gene 1559); experiment: LTEA_HepaRG_CYP2C9: Life Technologies and Expression Analysis (LTEA) Assay for CYP2C9 using HepaRG (AID 2283484)
# How it was run: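 HepaRG, 48 h dosing, 8-pt half-log series, top 100 uM, 0.5% DMSO vehicle. Read-out: CYP2C9 transcript by TaqMan qRT-PCR, housekeeping-normalized (ACTB/GAPDH/POLR2A). Gain or loss fitted vs DMSO baseline.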
# [13] = read-out: CYP2E1 (gene 1571); experiment: LTEA_HepaRG_CYP2E1: Life Technologies and Expression Analysis (LTEA) Assay for CYP2E1 using HepaRG (AID 2283485)
# How it was run: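 CYP2E1 transcript measured by Fluidigm qRT-PCR against three housekeeping genes in human HepaRG cells treated 48 h (top 100 uM, half-log steps, 0.5% DMSO vehicle). Gain or loss fitted relative to DMSO baseline.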
# [14] = read-out: CYP4A11 (gene 1579); experiment: LTEA_HepaRG_CYP4A11: Life Technologies and Expression Analysis (LTEA) Assay for CYP4A11 using HepaRG (AID 2283486)
# How it was run: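 HepaRG, 48 h chem exposure, 8 conc (100 uM top, half-log), 0.5% DMSO vehicle; qRT-PCR readout, housekeeping-gene normalized; bidirectional curve fit vs DMSO baseline.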
# [15] = read-out: Cytochrome P450 3A4 (Homo sapiens) (UniProt P08684); experiment: LTEA_HepaRG_CYP3A4: Life Technologies and Expression Analysis (LTEA) Assay for CYP3A4 using HepaRG (AID 2283487)
# How it was run: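 Differentiated HepaRG cells, plated 48 h, then dosed 48 h in serum-free induction medium with 0.5% DMSO, 8 half-log concentrations up to 100 uM, duplicate. CYP3A4 mRNA by qRT-PCR, normalized to ACTB/GAPDH/POLR2A; bidirectional fit versus DMSO.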
# [16] = read-out: DNA damage-inducible transcript 3 (DDIT3), DDIT3 (gene 1649); experiment: LTEA_HepaRG_DDIT3: Life Technologies and Expression Analysis (LTEA) Assay for DNA damage-inducible transcript 3 (DDIT3) using HepaRG (AID 2283488)
# How it was run: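 DDIT3 transcript was quantified by qRT-PCR with ACTB/GAPDH/POLR2A normalization after 48 h chemical treatment of differentiated HepaRG cells in 0.5% DMSO. Dosing was eight-point, half-log, top 100 uM, duplicate wells. Curves fitted bidirectionally versus DMSO.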
# [17] = read-out: Pro-epidermal growth factor (Homo sapiens) (UniProt P01133); experiment: LTEA_HepaRG_EGF: Life Technologies and Expression Analysis (LTEA) Assay for Epidermal growth factor (EGF) using HepaRG (AID 2283489)
# How it was run: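 HepaRG, 48 h dosing, 100 uM top, half-log x8, 0.5% DMSO. Readout: TaqMan qRT-PCR (Fluidigm array), housekeeping-normalized. Gain or loss of signal fit vs DMSO.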
# [18] = read-out: Early growth response protein 1 (EGR1) transcription factor, EGR1 (gene 1958); experiment: LTEA_HepaRG_EGR1: Life Technologies and Expression Analysis (LTEA) Assay for Early growth response protein 1 (EGR1) transcription factor using HepaRG (AID 2283490)
# How it was run: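 HepaRG, 48 h exposure, 8-pt half-log series from 100 uM, 0.5% DMSO vehicle; EGR1 transcript by TaqMan qRT-PCR (Fluidigm array), housekeeping-normalized; bidirectional fit relative to DMSO baseline.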
# [19] = read-out: Ezrin (EZR), EZR (gene 7430); experiment: LTEA_HepaRG_EZR: Life Technologies and Expression Analysis (LTEA) Assay for Ezrin (EZR) using HepaRG (AID 2283491)
# How it was run: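 EZR transcript levels came from Fluidigm qRT-PCR and were normalized to three housekeeping genes after 48 h chemical exposure of HepaRG cells. Dosing used an 8-point half-log series with a 100 uM top concentration in 0.5% DMSO, tested in duplicate; both directions were fitted versus vehicle.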
# Chain of Caspase-3 (Homo sapiens) (P42574 whole entry, looked up): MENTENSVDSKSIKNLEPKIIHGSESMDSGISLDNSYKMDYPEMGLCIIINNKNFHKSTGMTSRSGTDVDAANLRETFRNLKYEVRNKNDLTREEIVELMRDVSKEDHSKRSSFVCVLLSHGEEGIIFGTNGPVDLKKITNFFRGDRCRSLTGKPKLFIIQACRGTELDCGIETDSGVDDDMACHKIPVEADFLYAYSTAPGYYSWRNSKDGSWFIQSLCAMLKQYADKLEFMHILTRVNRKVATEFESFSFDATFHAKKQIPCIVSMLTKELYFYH
# Chain of Cytochrome P450 3A4 (Homo sapiens) (P08684 whole entry, looked up): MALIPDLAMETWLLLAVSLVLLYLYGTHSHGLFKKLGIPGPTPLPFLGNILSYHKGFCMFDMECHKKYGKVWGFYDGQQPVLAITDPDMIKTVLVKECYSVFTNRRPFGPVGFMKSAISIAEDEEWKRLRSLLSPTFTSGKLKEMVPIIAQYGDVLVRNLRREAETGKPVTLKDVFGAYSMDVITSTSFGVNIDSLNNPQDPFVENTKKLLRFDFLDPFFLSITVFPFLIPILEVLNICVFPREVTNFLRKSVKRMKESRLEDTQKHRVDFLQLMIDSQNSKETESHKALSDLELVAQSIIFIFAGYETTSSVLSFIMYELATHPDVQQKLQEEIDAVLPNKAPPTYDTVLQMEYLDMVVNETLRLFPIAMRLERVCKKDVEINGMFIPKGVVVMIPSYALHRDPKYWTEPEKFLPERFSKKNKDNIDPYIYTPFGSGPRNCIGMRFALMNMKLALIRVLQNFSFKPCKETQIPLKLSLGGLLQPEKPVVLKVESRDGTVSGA
# Chain of Apoptosis regulator Bcl-2 (Homo sapiens) (P10415 whole entry, looked up): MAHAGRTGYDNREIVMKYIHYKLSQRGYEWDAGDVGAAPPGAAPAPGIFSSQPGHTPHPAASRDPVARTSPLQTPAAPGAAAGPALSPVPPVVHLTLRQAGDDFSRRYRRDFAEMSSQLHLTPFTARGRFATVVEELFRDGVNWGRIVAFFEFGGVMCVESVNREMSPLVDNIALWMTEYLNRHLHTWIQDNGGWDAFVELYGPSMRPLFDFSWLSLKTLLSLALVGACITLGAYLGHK
# Chain of Cytochrome P450 2C19 (Homo sapiens) (P33261 whole entry, looked up): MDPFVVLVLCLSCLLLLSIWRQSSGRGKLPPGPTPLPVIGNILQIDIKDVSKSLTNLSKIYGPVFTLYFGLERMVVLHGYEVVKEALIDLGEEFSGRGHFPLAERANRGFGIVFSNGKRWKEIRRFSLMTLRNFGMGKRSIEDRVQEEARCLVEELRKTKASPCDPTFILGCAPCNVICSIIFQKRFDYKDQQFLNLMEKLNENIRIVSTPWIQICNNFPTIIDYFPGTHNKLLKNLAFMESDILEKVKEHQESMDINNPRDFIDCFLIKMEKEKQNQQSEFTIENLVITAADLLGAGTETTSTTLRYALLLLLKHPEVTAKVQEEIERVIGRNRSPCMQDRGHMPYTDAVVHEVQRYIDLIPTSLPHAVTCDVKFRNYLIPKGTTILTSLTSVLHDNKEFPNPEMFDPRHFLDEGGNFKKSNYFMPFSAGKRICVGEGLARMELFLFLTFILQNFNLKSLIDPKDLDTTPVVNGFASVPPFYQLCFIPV
compound,measurement,setting,value
CCc1ccc(C(=O)NN(C(=O)c2cc(C)cc(C)c2)C(C)(C)C)cc1,outcome,[1],inactive
same,outcome,[2],inactive
same,outcome,[3],inactive
same,outcome,[4],inactive
same,outcome,[5],inactive
same,outcome,[6],inactive
same,outcome,[7],inactive
same,outcome,[8],inactive
same,AC50,[9],92.4 µM (active)
same,AC50,[10],2.71 µM (active)
same,AC50,[11],12.1 µM (active)
same,outcome,[12],inactive
same,AC50,[13],42.4 µM (active)
same,AC50,[14],77.2 µM (active)
same,AC50,[15],3.75 µM (active)
same,outcome,[16],inactive
same,outcome,[17],inactive
same,AC50,[18],50 µM (active)
same,outcome,[19],inactive
C[C@H]1[C@H](c2ccc(Cl)cc2)SC(=O)N1C(=O)NC1CCCCC1,AC50,[1],67.2 µM (active)
same,AC50,[2],36.8 µM (active)
same,AC50,[3],76 µM (active)
same,outcome,[4],inactive
same,outcome,[5],inactive
same,outcome,[6],inactive
same,AC50,[7],83.9 µM (active)
same,outcome,[8],inactive
same,AC50,[9],81.7 µM (active)
same,AC50,[10],89 µM (active)
same,AC50,[11],77.8 µM (active)
same,AC50,[12],78.6 µM (active)
same,AC50,[13],32.5 µM (active)
same,AC50,[14],40.4 µM (active)
same,AC50,[15],90 µM (active)
same,AC50,[16],72.3 µM (active)
same,outcome,[17],inactive
same,outcome,[18],inactive
same,AC50,[19],77.9 µM (active)
O=C(O)COc1ccc(Cl)cc1Cl,outcome,[1],inactive
same,outcome,[2],inactive
same,outcome,[3],inactive
same,outcome,[4],inactive
same,outcome,[5],inactive
same,outcome,[6],inactive
same,AC50,[7],50 µM (active)
same,outcome,[8],inactive
same,AC50,[9],20.8 µM (active)
same,AC50,[10],19.6 µM (active)
same,AC50,[11],22 µM (active)
same,outcome,[12],inactive
same,AC50,[13],29.3 µM (active)
same,AC50,[14],38.1 µM (active)
same,outcome,[15],inactive
same,outcome,[16],inactive
same,outcome,[17],inactive
same,outcome,[18],inactive
same,outcome,[19],inactive
COP(=S)(OC)Oc1ccc(SC)c(C)c1,outcome,[1],inactive
same,outcome,[2],inactive
same,outcome,[3],inactive
same,outcome,[4],inactive
same,outcome,[5],inactive
same,outcome,[6],inactive
same,AC50,[7],35 µM (active)
same,outcome,[8],inactive
same,AC50,[9],7.23 µM (active)
same,AC50,[10],50 µM (active)
same,outcome,[11],inactive
same,outcome,[12],inactive
same,AC50,[13],18.9 µM (active)
same,outcome,[14],inactive
same,outcome,[16],inactive
same,outcome,[17],inactive
same,outcome,[18],inactive
same,outcome,[19],inactive
CC(C)(C)C(O)/C(=C\c1ccc(Cl)cc1Cl)n1cncn1 (stereo not drawn),AC50,[1],79.8 µM (active)
same,AC50,[2],25.3 µM (active)
same,AC50,[3],21.8 µM (active)
same,outcome,[4],inactive
same,outcome,[5],inactive
same,outcome,[6],inactive
same,outcome,[7],inactive
same,AC50,[8],80.6 µM (active)
same,AC50,[9],0.748 µM (active)
same,AC50,[10],4.01 µM (active)
same,AC50,[11],3.88 µM (active)
same,outcome,[12],inactive
same,AC50,[13],12.9 µM (active)
same,AC50,[14],21.9 µM (active)
same,AC50,[15],84.5 µM (active)
same,AC50,[16],29.4 µM (active)
same,outcome,[17],inactive
same,AC50,[18],33.8 µM (active)
same,AC50,[19],86.6 µM (active)
CCOCN(C(=O)CCl)c1c(C)cccc1CC,AC50,[1],67.5 µM (active)
same,AC50,[2],79.4 µM (active)
same,outcome,[3],inactive
same,outcome,[4],inactive
same,outcome,[5],inactive
same,outcome,[6],inactive
same,outcome,[7],inactive
same,outcome,[8],inactive
same,AC50,[9],0.077 µM (active)
same,AC50,[10],89.5 µM (active)
same,AC50,[11],83.6 µM (active)
same,AC50,[12],80.2 µM (active)
same,AC50,[13],81.3 µM (active)
same,AC50,[14],83.5 µM (active)
same,outcome,[15],inactive
same,outcome,[16],inactive
same,outcome,[17],inactive
same,outcome,[18],inactive
same,outcome,[19],inactive
